Holding throughout (assay): DAPPL (digital affinity profiling via proximity ligation, sequencing); 10 mM Tris-HCl pH 7.5, 50 mM NaCl, 1 mM DTT, 4% glycerol, room temperature, 30 min; GST-TFs on glutathione beads, 16-mer random dsDNA library, 0.1% formaldehyde crosslink after washing; high values mean tight binding
Experiment [1] concerns the target T1, FEV (Homo sapiens, UniProt Q99581 1-238).
T1 sequence: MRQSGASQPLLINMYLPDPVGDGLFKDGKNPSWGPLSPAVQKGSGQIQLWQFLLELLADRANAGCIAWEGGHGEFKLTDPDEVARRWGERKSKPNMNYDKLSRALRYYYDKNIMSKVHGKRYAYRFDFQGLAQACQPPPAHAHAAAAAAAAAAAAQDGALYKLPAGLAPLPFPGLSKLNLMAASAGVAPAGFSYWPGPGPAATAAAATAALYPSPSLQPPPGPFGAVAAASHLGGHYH
The settings on record: protein: recombinant; tags: N-terminal GST; dsDNA, one strand shown. A digest of the protocol: (§1)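 After expression in yeast as GST fusions, human transcription factors were bound to glutathione beads, DNA-barcoded and mixed with a tag-only sample. The pools were incubated with 200 nmole of a 16-mer random double-stranded DNA library in Tris/NaCl/DTT/glycerol buffer (30 min, room temperature), washed and crosslinked with 0.1% formaldehyde. Proximity ligation with BsaI/T4 ligase ran for 1 h at 37 °C, before PCR amplification and sequencing on an Illumina NextSeq500. Binding signal is a hexamer's read frequency for a factor divided by its frequency for the tag-only sample.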

Experiment [2] addresses ETV5 (Homo sapiens, UniProt P41161 1-510). The note with it: protein: recombinant; tags: N-terminal GST; dsDNA, one strand shown. A digest of the protocol: as §1
Experiment [3] concerns the target HSF1 (Homo sapiens, UniProt Q00613 1-529). The note with it: protein: recombinant; tags: N-terminal GST; chain copies: 3; dsDNA, one strand shown. In short, it runs like this:
as §1

Experiment [4] deals with T2, SPIC (Homo sapiens, UniProt Q8N5J4 1-248).
T2 sequence: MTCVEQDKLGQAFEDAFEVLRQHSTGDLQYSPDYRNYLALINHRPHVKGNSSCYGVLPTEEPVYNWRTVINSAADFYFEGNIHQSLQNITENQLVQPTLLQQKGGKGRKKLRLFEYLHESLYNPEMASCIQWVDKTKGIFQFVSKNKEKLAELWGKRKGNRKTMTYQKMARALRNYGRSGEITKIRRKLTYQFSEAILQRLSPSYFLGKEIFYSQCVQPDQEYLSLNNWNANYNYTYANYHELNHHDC
The note with it: protein: recombinant; tags: N-terminal GST; dsDNA, one strand shown. In short, it runs like this:
as §1

Experiment [5] addresses ELF4 (Homo sapiens, UniProt Q99607 1-663). The note with it: protein: recombinant; tags: N-terminal GST; dsDNA, one strand shown. A digest of the protocol: as §1
Experiment [6] deals with T3, ELK4 (Homo sapiens, UniProt P28324-2 1-405).
T3 sequence: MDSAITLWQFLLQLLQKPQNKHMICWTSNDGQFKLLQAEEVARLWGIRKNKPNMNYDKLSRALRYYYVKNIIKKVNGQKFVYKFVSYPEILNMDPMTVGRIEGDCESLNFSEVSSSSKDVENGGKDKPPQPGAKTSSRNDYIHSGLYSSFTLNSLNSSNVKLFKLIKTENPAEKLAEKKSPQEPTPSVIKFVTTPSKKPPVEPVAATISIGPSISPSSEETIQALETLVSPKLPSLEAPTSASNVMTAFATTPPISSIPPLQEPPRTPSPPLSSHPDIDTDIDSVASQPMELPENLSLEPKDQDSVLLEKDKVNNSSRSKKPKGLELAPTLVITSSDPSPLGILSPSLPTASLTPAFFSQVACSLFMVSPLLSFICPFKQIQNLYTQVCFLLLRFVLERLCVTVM
The settings on record: protein: recombinant; tags: N-terminal GST; dsDNA, one strand shown. A digest of the protocol: as §1

Experiment [7] deals with T4, ETV2 (Homo sapiens, UniProt O00321 1-342).
T4 sequence: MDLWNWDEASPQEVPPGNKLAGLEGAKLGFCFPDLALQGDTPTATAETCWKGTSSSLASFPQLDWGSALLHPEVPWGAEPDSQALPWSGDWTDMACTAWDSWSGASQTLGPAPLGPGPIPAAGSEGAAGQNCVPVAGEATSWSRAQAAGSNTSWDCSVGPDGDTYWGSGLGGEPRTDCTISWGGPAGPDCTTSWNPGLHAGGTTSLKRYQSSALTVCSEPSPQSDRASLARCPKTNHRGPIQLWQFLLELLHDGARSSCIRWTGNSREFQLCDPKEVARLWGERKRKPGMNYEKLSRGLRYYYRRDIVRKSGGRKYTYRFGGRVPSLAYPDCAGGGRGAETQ
The settings on record: protein: recombinant; tags: N-terminal GST; dsDNA, one strand shown. A digest of the protocol: as §1

The target of experiment [8] is T5, ELF3 (Homo sapiens, UniProt P78545 1-371).
T5 sequence: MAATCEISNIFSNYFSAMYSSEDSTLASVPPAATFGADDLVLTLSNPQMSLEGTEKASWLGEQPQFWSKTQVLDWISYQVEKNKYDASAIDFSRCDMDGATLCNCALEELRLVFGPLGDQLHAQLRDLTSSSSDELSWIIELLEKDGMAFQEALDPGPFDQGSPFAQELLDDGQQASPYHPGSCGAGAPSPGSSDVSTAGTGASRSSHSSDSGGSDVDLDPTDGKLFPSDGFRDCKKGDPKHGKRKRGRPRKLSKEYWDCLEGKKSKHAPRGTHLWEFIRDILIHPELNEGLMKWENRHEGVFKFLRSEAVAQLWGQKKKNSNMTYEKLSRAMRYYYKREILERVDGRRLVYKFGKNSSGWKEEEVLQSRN
The settings on record: protein: recombinant; tags: N-terminal GST; dsDNA, one strand shown. A digest of the protocol: as §1

Experiment [9] deals with CRX (Homo sapiens, UniProt O43186 1-299). The note with it: protein: recombinant; tags: N-terminal GST; dsDNA, one strand shown. In short, it runs like this: as §1
CRX, sequence (O43186 whole entry): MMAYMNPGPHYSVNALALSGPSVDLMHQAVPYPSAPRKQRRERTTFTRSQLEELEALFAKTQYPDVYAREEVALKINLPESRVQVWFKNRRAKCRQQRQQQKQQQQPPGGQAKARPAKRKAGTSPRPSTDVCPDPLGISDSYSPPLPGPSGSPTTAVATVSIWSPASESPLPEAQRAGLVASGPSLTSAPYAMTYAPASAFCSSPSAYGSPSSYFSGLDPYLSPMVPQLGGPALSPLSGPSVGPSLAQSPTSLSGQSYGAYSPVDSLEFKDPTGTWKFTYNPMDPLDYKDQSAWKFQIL
Experiment [10] has as its target ETV1 (Homo sapiens, UniProt P50549 1-477). The note with it: protein: recombinant; tags: N-terminal GST; dsDNA, one strand shown. In short, it runs like this:
as §1

The target in experiment [11] is T6, ERF (Homo sapiens, UniProt P50548 1-548).
T6 sequence: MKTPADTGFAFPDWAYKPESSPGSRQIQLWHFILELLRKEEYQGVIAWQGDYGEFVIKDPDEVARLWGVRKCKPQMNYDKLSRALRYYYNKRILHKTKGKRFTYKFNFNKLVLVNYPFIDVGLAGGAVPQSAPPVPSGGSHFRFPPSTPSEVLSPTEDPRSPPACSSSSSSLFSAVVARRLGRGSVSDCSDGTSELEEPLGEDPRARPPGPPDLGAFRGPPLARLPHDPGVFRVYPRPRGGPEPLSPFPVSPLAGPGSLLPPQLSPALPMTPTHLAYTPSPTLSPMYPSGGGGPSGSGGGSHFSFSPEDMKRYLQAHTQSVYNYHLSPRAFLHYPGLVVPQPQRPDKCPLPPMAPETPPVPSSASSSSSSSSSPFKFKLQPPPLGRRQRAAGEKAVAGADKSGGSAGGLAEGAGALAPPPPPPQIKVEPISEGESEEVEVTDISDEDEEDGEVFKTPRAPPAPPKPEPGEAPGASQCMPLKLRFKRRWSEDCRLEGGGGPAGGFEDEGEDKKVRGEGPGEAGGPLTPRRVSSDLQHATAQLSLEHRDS
The note with it: protein: recombinant; tags: N-terminal GST; dsDNA, one strand shown. In short, it runs like this:
as §1

The target of experiment [12] is T7, ETV3L (Homo sapiens, UniProt Q6ZN32 1-361).
T7 sequence: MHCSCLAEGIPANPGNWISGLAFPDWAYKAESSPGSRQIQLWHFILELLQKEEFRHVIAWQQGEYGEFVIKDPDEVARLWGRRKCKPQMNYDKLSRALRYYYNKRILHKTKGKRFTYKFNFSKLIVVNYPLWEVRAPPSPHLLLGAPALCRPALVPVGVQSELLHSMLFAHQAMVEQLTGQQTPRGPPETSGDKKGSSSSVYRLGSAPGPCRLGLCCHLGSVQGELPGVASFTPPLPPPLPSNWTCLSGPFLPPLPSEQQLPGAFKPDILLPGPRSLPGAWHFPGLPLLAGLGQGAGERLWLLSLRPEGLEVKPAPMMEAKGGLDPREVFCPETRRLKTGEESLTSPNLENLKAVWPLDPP
The note with it: protein: recombinant; tags: N-terminal GST; dsDNA, one strand shown. A digest of the protocol:
as §1

The target in experiment [13] is T8, ETS2 (Homo sapiens, UniProt P15036 1-469).
T8 sequence: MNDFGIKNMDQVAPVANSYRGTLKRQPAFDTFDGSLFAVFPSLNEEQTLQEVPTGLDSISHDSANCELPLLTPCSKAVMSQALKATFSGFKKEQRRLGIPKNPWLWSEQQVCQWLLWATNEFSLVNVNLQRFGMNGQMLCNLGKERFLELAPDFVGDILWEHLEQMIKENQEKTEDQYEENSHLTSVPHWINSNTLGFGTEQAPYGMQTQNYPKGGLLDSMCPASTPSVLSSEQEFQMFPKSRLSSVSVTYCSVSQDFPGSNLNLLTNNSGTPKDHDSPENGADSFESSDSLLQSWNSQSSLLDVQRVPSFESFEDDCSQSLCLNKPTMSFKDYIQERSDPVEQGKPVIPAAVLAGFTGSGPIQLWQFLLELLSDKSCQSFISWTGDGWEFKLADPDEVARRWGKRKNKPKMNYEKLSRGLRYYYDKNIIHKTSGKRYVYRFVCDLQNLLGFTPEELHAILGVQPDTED
The note with it: protein: recombinant; tags: N-terminal GST; dsDNA, one strand shown. A digest of the protocol:
as §1

The target in experiment [14] is T9, SPDEF (Homo sapiens, UniProt O95238 1-335).
T9 sequence: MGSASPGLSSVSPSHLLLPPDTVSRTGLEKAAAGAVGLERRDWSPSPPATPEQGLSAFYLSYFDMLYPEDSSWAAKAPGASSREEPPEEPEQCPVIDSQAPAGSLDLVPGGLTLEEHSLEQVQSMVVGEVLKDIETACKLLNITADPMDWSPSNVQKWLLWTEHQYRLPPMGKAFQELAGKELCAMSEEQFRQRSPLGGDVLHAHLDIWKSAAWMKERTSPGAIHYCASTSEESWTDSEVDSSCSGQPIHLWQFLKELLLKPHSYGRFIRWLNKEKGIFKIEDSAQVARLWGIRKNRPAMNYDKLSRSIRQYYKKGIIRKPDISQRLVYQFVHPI
The note with it: protein: recombinant; tags: N-terminal GST; dsDNA, one strand shown. A digest of the protocol:
as §1

Experiment [15] deals with T10, ETV7 (Homo sapiens, UniProt Q9Y603 1-341).
T10 sequence: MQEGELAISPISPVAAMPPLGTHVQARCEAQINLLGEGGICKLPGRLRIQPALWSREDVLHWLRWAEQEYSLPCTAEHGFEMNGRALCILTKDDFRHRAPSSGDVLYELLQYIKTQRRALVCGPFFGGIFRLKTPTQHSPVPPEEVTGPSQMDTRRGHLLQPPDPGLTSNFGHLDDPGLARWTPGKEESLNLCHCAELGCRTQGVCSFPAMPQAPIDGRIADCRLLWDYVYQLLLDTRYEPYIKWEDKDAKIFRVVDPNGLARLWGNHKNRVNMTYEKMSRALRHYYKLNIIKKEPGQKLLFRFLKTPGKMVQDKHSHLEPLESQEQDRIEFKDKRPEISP
The settings on record: protein: recombinant; tags: N-terminal GST; dsDNA, one strand shown. In short, it runs like this:
as §1

Experiment [16] addresses T11, ELF5 (Homo sapiens, UniProt Q9UKW6-2 1-255).
T11 sequence: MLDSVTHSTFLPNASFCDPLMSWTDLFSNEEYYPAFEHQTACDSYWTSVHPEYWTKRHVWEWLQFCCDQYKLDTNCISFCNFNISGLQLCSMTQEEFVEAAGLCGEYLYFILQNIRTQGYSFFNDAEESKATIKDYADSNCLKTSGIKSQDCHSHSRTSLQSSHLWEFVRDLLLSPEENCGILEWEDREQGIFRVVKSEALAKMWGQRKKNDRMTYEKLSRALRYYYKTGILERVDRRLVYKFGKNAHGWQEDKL
The settings on record: protein: recombinant; tags: N-terminal GST; dsDNA, one strand shown. A digest of the protocol:
as §1

The target of experiment [17] is T12, ETV3 (Homo sapiens, UniProt P41162-2 1-143).
T12 sequence: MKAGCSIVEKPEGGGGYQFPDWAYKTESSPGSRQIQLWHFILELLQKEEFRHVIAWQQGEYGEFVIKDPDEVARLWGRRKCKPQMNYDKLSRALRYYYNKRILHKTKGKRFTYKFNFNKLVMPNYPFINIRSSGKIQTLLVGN
The note with it: protein: recombinant; tags: N-terminal GST; dsDNA, one strand shown. In short, it runs like this:
as §1

Experiment [18] deals with ETV6 (Homo sapiens, UniProt P41212 1-452). The note with it: protein: recombinant; tags: N-terminal GST; dsDNA, one strand shown. In short, it runs like this: as §1
ETV6, sequence (P41212 whole entry): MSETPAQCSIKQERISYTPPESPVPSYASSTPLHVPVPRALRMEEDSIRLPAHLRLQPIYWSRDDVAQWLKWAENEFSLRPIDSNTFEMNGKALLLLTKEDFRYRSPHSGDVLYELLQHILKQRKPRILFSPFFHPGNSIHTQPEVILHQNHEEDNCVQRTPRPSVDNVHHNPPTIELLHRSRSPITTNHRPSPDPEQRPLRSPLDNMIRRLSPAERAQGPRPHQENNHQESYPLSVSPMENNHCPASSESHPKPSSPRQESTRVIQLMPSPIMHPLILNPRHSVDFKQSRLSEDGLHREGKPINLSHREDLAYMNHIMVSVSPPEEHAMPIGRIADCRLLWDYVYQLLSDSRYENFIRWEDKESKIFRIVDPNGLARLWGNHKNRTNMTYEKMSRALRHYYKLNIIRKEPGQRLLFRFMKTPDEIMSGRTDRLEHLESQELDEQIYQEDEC

ELF4, sequence (Q99607 whole entry): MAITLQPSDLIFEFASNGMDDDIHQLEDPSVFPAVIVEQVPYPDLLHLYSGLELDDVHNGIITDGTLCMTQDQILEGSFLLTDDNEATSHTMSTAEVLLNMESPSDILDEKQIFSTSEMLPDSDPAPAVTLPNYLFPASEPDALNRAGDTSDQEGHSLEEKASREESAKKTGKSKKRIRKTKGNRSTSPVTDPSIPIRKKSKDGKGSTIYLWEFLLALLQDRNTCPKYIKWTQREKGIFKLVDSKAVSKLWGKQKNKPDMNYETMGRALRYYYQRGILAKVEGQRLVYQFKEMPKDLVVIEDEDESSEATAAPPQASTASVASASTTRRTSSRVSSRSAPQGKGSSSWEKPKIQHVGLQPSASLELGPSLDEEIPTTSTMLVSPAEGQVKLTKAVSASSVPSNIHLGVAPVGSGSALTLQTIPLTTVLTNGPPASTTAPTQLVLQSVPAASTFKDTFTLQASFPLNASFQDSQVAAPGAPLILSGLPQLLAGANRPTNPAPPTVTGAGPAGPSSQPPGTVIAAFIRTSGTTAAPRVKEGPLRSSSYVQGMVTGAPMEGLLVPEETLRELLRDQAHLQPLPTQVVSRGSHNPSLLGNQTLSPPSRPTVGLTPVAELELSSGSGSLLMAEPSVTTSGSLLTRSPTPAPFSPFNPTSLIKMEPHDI
HSF1, sequence (Q00613 whole entry): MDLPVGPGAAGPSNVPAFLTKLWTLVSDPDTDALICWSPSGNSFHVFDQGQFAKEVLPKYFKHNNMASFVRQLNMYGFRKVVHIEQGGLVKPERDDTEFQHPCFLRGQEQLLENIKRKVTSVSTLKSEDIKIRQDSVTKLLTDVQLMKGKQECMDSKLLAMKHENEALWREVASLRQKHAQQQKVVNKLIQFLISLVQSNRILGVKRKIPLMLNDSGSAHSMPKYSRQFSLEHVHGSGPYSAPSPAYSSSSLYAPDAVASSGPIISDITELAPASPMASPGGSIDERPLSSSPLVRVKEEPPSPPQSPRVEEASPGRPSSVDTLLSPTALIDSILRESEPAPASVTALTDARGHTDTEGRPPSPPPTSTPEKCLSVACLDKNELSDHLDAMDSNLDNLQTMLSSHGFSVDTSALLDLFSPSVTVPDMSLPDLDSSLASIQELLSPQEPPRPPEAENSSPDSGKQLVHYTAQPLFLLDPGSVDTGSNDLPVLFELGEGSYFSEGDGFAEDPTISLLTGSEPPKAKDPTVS
ETV5, sequence (P41161 whole entry): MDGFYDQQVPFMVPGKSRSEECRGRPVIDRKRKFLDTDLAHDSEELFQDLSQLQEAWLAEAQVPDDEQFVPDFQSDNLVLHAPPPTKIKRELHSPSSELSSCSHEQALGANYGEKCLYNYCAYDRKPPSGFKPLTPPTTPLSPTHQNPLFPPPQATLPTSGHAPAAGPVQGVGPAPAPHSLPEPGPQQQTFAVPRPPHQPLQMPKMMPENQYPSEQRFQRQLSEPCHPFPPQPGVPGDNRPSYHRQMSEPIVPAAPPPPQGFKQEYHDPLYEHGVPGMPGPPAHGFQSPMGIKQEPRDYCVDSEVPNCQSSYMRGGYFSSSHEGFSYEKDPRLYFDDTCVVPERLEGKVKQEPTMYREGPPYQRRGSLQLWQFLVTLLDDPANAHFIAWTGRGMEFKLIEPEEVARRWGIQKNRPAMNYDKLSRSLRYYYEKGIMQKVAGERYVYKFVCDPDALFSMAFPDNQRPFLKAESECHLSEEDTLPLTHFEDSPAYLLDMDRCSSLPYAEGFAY
ETV1, sequence (P50549 whole entry): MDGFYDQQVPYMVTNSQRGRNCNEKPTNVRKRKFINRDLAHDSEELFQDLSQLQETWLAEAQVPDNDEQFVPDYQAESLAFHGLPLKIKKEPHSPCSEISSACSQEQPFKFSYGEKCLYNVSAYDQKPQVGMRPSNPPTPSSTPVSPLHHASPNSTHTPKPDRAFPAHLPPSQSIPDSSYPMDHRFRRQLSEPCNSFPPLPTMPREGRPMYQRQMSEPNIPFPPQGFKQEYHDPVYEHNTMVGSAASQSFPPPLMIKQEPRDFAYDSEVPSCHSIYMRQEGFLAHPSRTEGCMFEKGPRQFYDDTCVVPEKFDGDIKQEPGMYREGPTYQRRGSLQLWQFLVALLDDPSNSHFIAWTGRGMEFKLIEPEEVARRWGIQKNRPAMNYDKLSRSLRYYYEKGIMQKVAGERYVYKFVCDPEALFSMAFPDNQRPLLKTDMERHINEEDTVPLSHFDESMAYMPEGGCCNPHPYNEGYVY

For the sequence CTTAAC, the binding signal in [1] is 1.27 fold enrichment (6-mer frequency, TF over GST control); in experiment [2], 1.26 fold enrichment (6-mer frequency, TF over GST control); in experiment [3] it was 1.72 fold enrichment (6-mer frequency, TF over GST control); in experiment [4] it was 1.18 fold enrichment (6-mer frequency, TF over GST control); in [5], 1.28 fold enrichment (6-mer frequency, TF over GST control); in experiment [6], 1.34 fold enrichment (6-mer frequency, TF over GST control). The binding signal in [7] is 1.25 fold enrichment (6-mer frequency, TF over GST control); in experiment [8], 1.36 fold enrichment (6-mer frequency, TF over GST control); in [9] it was 2.4 fold enrichment (6-mer frequency, TF over GST control); in [10], 1.14 fold enrichment (6-mer frequency, TF over GST control); in experiment [11] it was 1.3 fold enrichment (6-mer frequency, TF over GST control); in [12] it was 1.22 fold enrichment (6-mer frequency, TF over GST control). For the same sequence, the binding signal is 1.3 fold enrichment (6-mer frequency, TF over GST control) in [13]; 1.36 fold enrichment (6-mer frequency, TF over GST control) in experiment [14]; 1.29 fold enrichment (6-mer frequency, TF over GST control) in [15]; 1.31 fold enrichment (6-mer frequency, TF over GST control) in [16]; 1.3 fold enrichment (6-mer frequency, TF over GST control) in experiment [17]; 1.29 fold enrichment (6-mer frequency, TF over GST control) in [18].

(Values after article PMC7862700, “An all-to-all approach to the identification of sequence-specific readers for epigenetic DNA modifications on cytosine”.)
